The results in this text go back to PubChem BioAssay AID493168 (National Center for Advancing Translational Sciences (NCATS), 2011).

Records with an inconclusive call do not appear. Where a call stands in place of a potency, no number is given. Activity calls are given as the source filed them. Calls come from the whole dose curve; as a rule, active = well fitted inhibition curve with a large enough effect; inconclusive = small, poorly fitted or top-dose-only effect, or effect the other way; inactive = flat fitted curve, though single readings scatter.
Potency is the fitted concentration of half-maximal effect.

Ubiquitin carboxyl-terminal hydrolase 2 (Homo sapiens), sequence (O75604 whole entry, looked up): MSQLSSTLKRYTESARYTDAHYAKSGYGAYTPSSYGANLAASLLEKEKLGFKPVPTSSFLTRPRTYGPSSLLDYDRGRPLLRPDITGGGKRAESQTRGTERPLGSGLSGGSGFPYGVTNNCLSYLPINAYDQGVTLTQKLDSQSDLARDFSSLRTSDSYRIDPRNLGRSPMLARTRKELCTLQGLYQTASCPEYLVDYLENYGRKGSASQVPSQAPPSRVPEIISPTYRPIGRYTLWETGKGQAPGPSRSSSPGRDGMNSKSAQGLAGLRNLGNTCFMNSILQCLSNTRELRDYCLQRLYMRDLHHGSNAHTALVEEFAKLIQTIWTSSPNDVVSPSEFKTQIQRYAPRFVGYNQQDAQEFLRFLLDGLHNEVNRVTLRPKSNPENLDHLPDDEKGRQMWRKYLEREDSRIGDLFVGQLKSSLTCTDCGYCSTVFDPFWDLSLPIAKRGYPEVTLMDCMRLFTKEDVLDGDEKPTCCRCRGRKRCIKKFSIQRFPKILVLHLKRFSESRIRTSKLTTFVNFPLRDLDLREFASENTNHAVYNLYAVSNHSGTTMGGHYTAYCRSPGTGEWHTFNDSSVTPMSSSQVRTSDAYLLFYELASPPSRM

The experiment addresses Ubiquitin carboxyl-terminal hydrolase 2 (Homo sapiens) (UniProt O75604). Put plainly: Confirmation Assay for Inhibitors of Ubiquitin-specific Protease USP2a Using CHOP2 as the Reporter. Note: nearly all actives have a fitted effect of over 55% in size. The settings on record: USP2 core, Ub-CHOP2 coupled reporter fluorescence; series mostly up to 38.3 µM. In short, it runs like this:
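USP2 core (10 nM final) was preincubated with compound for 30 min at RT in Tris-HCl pH 8.0, CaCl2, beta-mercaptoethanol, CHAPS. Ub-CHOP2 and reporter substrate (25 nM final each) were added, and fluorescence (Ex 485/Em 531 nm) was read after 60 min.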
As to `CC(=O)N1CCCc2cc(S(=O)(=O)CCC(=O)N3CCN(c4cccc(C)c4)C(C)C3)ccc21` (stereo not given), the Potency result is “inactive”.
The same measure for `CC(C)(C)NC(=O)C(c1ccco1)N(C(=O)c1ccc(CN2CCOCC2)o1)c1ccccc1` (stereo not given): “inactive”.
Turning to `O=C(O)C1Nc2c(O)cc(Cl)c([N+](=O)[O-])c2C2C=CCC12` (stereo not given), the Potency is 9.27 µM (active).
With `O=C(NCCCN1CCCC1=O)c1cccc(N2CCCC2=O)c1`, the Potency entry was “inactive”.
`CC(C)C(=O)Nc1ccc(C(=O)N2CCCCCC2)cc1`: the Potency entry was “inactive”.
`CCN(C[C@H]1N[C@@](CC)(C(=O)OC)[C@H]2C(=O)N(Cc3ccccc3)C(=O)[C@@H]12)C(=O)Nc1ccc(C)cc1`: the Potency entry was “inactive”.
As for `Cc1ccc(C(=O)C(=S)N2CCOCC2)cc1`, the Potency entry was “inactive”.
`COc1ccccc1C(=O)N1CCN=C1SC`: the Potency entry is “inactive”.
On to `CCOc1ccccc1N1C(=O)CC(Nc2ccc(N3CCOCC3)cc2)C1=O` (stereo not given), for which the Potency result was “inactive”.
With `C#CCOCCOCCOCCNc1nc(N2CCN(C(=O)CCCCCCCCCCNC(=O)[C@@H](CCC(=O)O)n3cc(CCCCCN)nn3)CC2)nc(N2CCN(C(=O)CCCCCCCCCCNC(=O)[C@H]([C@@H](C)CC)n3cc(CCCCCN)nn3)CC2)n1`, the Potency was 11.7 µM (active).
For the compound `Nn1c(Nc2ccccc2)nc2ccccc2c1=O`, the Potency result was “inactive”.
Turning to `O=[N+]([O-])c1ccc(Sc2nnnn2-c2ccccc2)c(Cl)c1`, the Potency result is “inactive”.
Take `CSC1=NCCN1C(=O)Cc1ccc(F)cc1`: the Potency result was “inactive”.
On to `O=C(N/N=C/c1ccc(-c2ccc(S(=O)(=O)Nc3ncccn3)cc2)o1)c1cc2ccccc2cc1O`, for which the Potency is 9.27 µM (active).
For `O=C(COc1ccccc1)Nc1nnc(-c2ccc(Cl)s2)o1`, the Potency result is “inactive”.
